For 7 compounds, growth results are on record in PubChem BioAssay (NCI).

Each structure is given as a SMILES string. The panel holds about 83,000 compounds, 20% with a hit somewhere; the sample as a whole holds those more often.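 Each cell line was grown in a 96-well plate and treated with one concentration of compound for 48 hours. Values below 10 were considered active.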 A number with no mark means an inactive call. Calls of active or inactive are those of the source.

Test in all cases: NCI-60 one-dose screen, 48 h (100 = growth as untreated, 0 = no growth, -100 = all killed)
Assay [1] has as its system SK-MEL-2 melanoma. The following applies: 10 µM.
For assay [2], the system named is EKVX NSCLC. The following applies: 10 µM.
Assay [3] has as its system SN12C renal. Particulars: 10 µM.
Assay [4] concerns UO-31 renal. The following applies: 10 µM.
Assay [5] relates to TK-10 renal. Particulars: 10 µM.
Assay [6] concerns ACHN renal. The following applies: 10 µM.
Assay [7] relates to CAKI-1 renal. Particulars: 10 µM.
The test system of assay [8] is A498 renal. The following applies: 10 µM.
Assay [9] deals with CCRF-CEM leukemia. Particulars: 10 µM.
The subject of assay [10] is MOLT-4 leukemia. Particulars: 10 µM unless noted.
Assay [11] deals with SR leukemia. The following applies: 10 µM.
Assay [12] concerns RPMI-8226 leukemia. The following applies: 10 µM.
Assay [13] deals with OVCAR-8 ovarian. The following applies: 10 µM.
The test system of assay [14] is OVCAR-5 ovarian. The following applies: 10 µM.
The test system of assay [15] is OVCAR-4 ovarian. The following applies: 10 µM.
Assay [16] concerns SK-OV-3 ovarian. The following applies: 10 µM.
The test system of assay [17] is IGROV1 ovarian. Particulars: 10 µM.
The subject of assay [18] is HS 578T breast. The following applies: 10 µM.
Assay [19] concerns NCI/ADR-RES ovarian. The following applies: 10 µM.

With `N#CC(=C1C=CC(=NO)C=C1)c1ccccc1`, the growth in [1] was 41.1%; in [2], 55.1%; in assay [3] it was 10.3%; in [4], 48.4%; in assay [5] it was 27.2%; in assay [6] it was 9.06% (active). For the same compound, the growth is 52.3% in [7]; 48% in assay [8]; 3.4% (active) in [9]; 19.2% in assay [10]; -17.5% (active) in assay [11]; -13% (active) in assay [12]. Besides, the growth is 2.63% (active) in assay [13]; -10.1% (active) in [14]; 14.4% in assay [15]; 37.8% in assay [16]; 24.5% in assay [17]; -18.3% (active) in [18]. Also, in assay [19], the growth was -37.2% (active).

For `CC[C@@]1(OC(=O)CN(C)C)C(=O)OCc2c1cc1n(c2=O)Cc2cc3c(N)cccc3nc2-1`, the growth is -17.4% (active) in assay [1]; 18.2% in assay [2]; 7.95% (active) in [3]; -50.8% (active) in assay [4]; 20.1% in [5]; -49% (active) in assay [6]. Besides, the growth in assay [7] was -20.1% (active); in [8] it was -56.6% (active); in assay [9], 5.31% (active); in assay [10], -0.423% (active); in assay [11] it was -3.07% (active); in assay [12], 2.58% (active). Further, the growth in [13] was 14.5%; in assay [14] it was 15.1%; in [15] it was 10.2%; in assay [16] it was 2.84% (active); in [17], -3.28% (active); in [18] it was 62.5%. Further, the growth in [19] was 5.59% (active).

With `CCC(C)(c1ccc(O)c(C)c1)c1ccc(O)c(C)c1`, the growth is 94.4% in assay [1]; 82.5% in assay [2]; 84.9% in assay [3]; 76% in assay [4]; 249% in assay [5]; 98.8% in [6]. Further, the growth in assay [7] was 62.1%; in assay [8] it was 110%; in assay [9], 89%; in assay [10], 130%; in assay [11], 113%; in [12], 84.1%. The growth in [13] is 103%; in assay [14], 101%; in assay [15], 91.9%; in assay [16], 50.8%; in assay [17] it was 85.5%; in assay [18], 95%. Moreover, the growth in assay [19] was 103%.

As to `O=C1c2cccc3cc([N+](=O)[O-])cc(c23)C(=O)N1CCN1CCCC1`, the growth is 4.73% (active) in assay [1]; 10.9% in assay [2]; -18.2% (active) in assay [3]; -42.8% (active) in assay [4]; -11.3% (active) in [5]; -57.9% (active) in assay [6]. In addition, the growth in assay [7] was -14% (active); in assay [8], -64.4% (active); in assay [9], -5.62% (active); in [10], -17.9% (active); in [11] it was -34.6% (active); in assay [12], -19.1% (active). Further, the growth was 9.55% (active) in assay [13]; -1.73% (active) in [14]; 3.14% (active) in assay [15]; -0.119% (active) in assay [16]; -2.59% (active) in assay [17]; -25.4% (active) in assay [18]. The growth in [19] was -2.54% (active).

On to `COc1cccc(C(c2cc3c(cc2O)OCO3)N2CCOCC2)c1OC` (stereo not drawn), for which the growth in [1] was 101%; in [2], 97.7%; in assay [3], 97.8%; in [4], 88.7%; in assay [5] it was 101%; in assay [6] it was 103%. Besides, the growth in [7] was 94.7%; in assay [8], 75.3%; in [9] it was 97.1%; in [10], 96%; in [11], 89.5%; in [12], 105%. The growth in assay [13] was 99.2%; in assay [14] it was 104%; in assay [15] it was 99.5%; in assay [16], 101%; in assay [17], 101%; in assay [18], 95.5%. Further, in [19], the growth was 104%.

In the case of `O=c1[nH]cc(/C=N\Nc2ccccc2)c(=O)[nH]1`, the growth in [1] is 46.1%; in assay [2], 56.4%; in assay [3], 68.7%; in [4], 26%; in assay [5] it was 78%; in assay [6], 40.3%. Moreover, the growth was 41.6% in assay [7]; 87.5% in assay [8]; 31.2% in [9]; 49.6% in assay [10]; 65.1% in assay [11]; 76.5% in assay [12]. The growth in [13] was 46.7%; in assay [14], 68.4%; in assay [15], 84.4%; in assay [16], 62.2%; in [17], 53.9%; in [18] it was 81.7%. Also, the growth in assay [19] is 56.4%.

For the compound `CN(C)c1ccc(/C=C/c2ccnc3ccccc23)cc1N`, the growth in assay [1] is 67.5%; in assay [2], 52.5%; in assay [3], 70.5%; in assay [4] it was 45.5%; in [5] it was 74.7%; in assay [6] it was 68.6%. For the same compound, the growth in assay [7] was 60.9%; in assay [8], 62.8%; in [9], 44.3%; in assay [10], 54.8%; in assay [11], 41.4%; in [12], 37.4%. Also, the growth in assay [13] was 75.3%; in assay [14] it was 91.8%; in assay [15], 58.2%; in [16], 72%; in assay [17], 65.7%; in [18], 80.2%. In addition, the growth in assay [19] was 68%.
